According to PubChem BioAssay (NCATS):
A number with no mark means an inactive call. Inconclusive results are not listed. The source made the active and inactive calls. Unless noted, calls come from the whole dose curve; as a rule, active = well fitted curve in either direction with a large enough effect (not every such curve was filed as active); inconclusive = small, poorly fitted or top-dose-only effect, or another doubt; inactive = flat fitted curve, though single readings scatter.

What was measured:
[1] = AP1 Signaling Pathway (AID 357); details: ME-180 AP-1-bla reporter, EGF-induced, beta-lactamase ratio, 5 h; at 7.69 µM (top of the series) unless noted;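 note: ME-180 reporter cells stimulated with EGF at its EC50 level; % is set by controls: 0 for no effect and ±100 for the full control effect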
How it was run: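 Cells are seeded overnight, exposed to compound titrations and an EC50 level of EGF for 5 hours at 37 °C, then loaded with CCF4 dye for 2.5 hours. Beta-lactamase activity under the AP-1 element is read as a blue/green ratio.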

[2] = target: Cytochrome P450 1A2 (Homo sapiens) (UniProt P05177); experiment: p450-cyp1a2 (AID 410; calls by dose curve; note: potency is the fitted concentration of half-maximal effect;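 for activity change, negative = inhibition: -100% = full effect of reference inhibitor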)
Chain of Cytochrome P450 1A2 (Homo sapiens) (P05177 whole entry, looked up): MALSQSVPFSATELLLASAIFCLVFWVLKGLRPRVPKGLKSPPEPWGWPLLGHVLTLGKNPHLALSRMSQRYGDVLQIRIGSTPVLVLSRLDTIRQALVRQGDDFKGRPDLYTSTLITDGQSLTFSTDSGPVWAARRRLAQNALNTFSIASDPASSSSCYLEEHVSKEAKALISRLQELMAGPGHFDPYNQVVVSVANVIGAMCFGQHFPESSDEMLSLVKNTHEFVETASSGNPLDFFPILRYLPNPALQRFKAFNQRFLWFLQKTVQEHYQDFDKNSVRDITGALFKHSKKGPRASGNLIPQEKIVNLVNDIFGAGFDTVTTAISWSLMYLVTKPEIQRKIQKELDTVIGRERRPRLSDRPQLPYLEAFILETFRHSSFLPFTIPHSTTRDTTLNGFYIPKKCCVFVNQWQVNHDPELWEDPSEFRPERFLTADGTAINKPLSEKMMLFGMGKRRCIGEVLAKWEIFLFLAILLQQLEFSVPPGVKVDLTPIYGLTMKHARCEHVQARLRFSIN
How it was run: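 Inhibition was calculated relative to 57 uM furafylline (full inhibition). The reaction used human CYP1A2 at 20nM with Luciferin-ME at its Km, 100uM, driven by an NADPH-regenerating system for 60 min at room temperature.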

[3] = NFAT Signaling Pathway (AID 444); details: Jurkat NFAT-bla M1, carbachol, beta-lactamase ratio, 5 h; at 7.69 µM (top of the series) unless noted;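 note: carbachol stimulus at about its EC50 of 1 µM final; % is set by controls: 0 for no effect and ±100 for the full control effect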
How it was run: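 Jurkat cells carrying an NFAT-driven β-lactamase reporter and co-transfected muscarinic M1 receptor were treated with compound plus carbachol (1 uM final, an EC50 level) for 5 h at 37 °C. CCF4 loading followed for 1 h at RT; 460/530 nm ratio gave %activity.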

[4] = Stat Signaling Pathway (AID 446); details: ME-180 SIE beta-lactamase reporter, IL-6 stimulated, 5 h; at 7.69 µM (top of the series) unless noted;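 note: ME-180 cervical cancer cells given 40 pM IL-6 alongside compound; SIE-controlled beta-lactamase reporter measured as 460/530 nm FRET emission ratio; % is set by controls: 0 for no effect and ±100 for the full control effect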
How it was run: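 ME-180 cells carrying a SIE-driven beta-lactamase reporter are stimulated with 40 pM IL-6 for 5 h at 37C in the presence of compound. The 460/530 nm FRET substrate ratio is read after 2.5 h at RT. Data are normalised to 300 pM IL-6 and to 125 nM JAK inhibitor controls.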

[5] = target: Glucocorticoid receptor (Homo sapiens) (UniProt P04150); experiment: GR-GFP Redistribution (AID 450;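 active = compounds whose dose series gives a full or clear partial fitted curve of increased nuclear translocation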; note: potency is the fitted concentration of half-maximal effect); details: U2OS GR-GFP nuclear translocation, laser cytometry, 2 h
Chain of Glucocorticoid receptor (Homo sapiens) (P04150 whole entry, looked up, the tested form may be a part): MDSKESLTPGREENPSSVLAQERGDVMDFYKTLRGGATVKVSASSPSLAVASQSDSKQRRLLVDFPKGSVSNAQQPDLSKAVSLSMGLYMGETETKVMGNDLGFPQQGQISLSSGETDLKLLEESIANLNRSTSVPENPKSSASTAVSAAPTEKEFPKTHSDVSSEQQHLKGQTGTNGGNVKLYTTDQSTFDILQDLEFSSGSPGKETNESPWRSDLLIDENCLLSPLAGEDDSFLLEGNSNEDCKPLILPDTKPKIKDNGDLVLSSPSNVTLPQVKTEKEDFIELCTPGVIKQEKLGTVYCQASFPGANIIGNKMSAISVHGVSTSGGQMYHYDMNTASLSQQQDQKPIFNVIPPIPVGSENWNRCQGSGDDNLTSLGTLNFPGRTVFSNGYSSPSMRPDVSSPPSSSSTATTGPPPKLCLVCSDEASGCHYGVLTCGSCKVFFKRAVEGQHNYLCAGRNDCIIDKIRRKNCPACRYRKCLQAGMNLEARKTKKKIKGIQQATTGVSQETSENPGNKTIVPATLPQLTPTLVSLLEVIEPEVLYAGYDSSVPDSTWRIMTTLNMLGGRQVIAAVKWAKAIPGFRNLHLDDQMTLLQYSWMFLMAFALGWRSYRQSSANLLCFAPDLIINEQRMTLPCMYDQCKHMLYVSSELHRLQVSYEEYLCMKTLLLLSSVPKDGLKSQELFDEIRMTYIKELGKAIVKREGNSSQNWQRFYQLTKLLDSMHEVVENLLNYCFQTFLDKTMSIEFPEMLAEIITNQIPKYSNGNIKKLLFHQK

[6] = target: Glucocorticoid receptor (Homo sapiens) (UniProt P04150); experiment: GR-EFC Redistribution (AID 451; calls by dose curve; note: potency is the fitted concentration of half-maximal effect); details: CHO-K1 GR-EFC translocation, beta-gal luminescence, 2 h
How it was run: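 CHO-K1 cells stably expressing nuclear-localized β-gal enzyme acceptor and GR fused C-terminally to the enzyme donor fragment; ligand-driven nuclear translocation restores β-gal by complementation. Compounds titrated up to 46 uM final, 2 h at 37 °C; luminescence read.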

[7] = target: Mitogen-activated protein kinase 10 (Mus musculus) (UniProt Q61831); experiment: JNK3 AlphaScreen Assay (AID 530);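 note: kinase came from lysate of stimulated human HepG2 cells; signal reports phosphorylation of biotinylated GST-cJun 1-79 at Ser73 with 10 µM ATP; % is set by controls: 0 for no effect and ±100 for the full control effect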
How it was run: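 JNK3 came from HepG2 lysates pre-activated with IL-1beta and TNF-alpha and phosphorylated biotinylated GST-cJun (1-79) at 10 uM ATP, pH 7.6, room temperature. Compounds were titrated. AlphaScreen signal used anti-phospho-cJun (Ser73) antibody.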

[8] = target: 3',5'-cyclic-AMP phosphodiesterase 4B (Homo sapiens) (UniProt Q07343); experiment: qHTS Assay for Inhibitors of PDE-IV (AID 607; active = well fitted activation curve with a large enough effect in the main read-out, with a control signal flat, not every such curve was filed as active; note: % of control where 0% means no effect)
Chain of 3',5'-cyclic-AMP phosphodiesterase 4B (Homo sapiens) (Q07343 whole entry, looked up): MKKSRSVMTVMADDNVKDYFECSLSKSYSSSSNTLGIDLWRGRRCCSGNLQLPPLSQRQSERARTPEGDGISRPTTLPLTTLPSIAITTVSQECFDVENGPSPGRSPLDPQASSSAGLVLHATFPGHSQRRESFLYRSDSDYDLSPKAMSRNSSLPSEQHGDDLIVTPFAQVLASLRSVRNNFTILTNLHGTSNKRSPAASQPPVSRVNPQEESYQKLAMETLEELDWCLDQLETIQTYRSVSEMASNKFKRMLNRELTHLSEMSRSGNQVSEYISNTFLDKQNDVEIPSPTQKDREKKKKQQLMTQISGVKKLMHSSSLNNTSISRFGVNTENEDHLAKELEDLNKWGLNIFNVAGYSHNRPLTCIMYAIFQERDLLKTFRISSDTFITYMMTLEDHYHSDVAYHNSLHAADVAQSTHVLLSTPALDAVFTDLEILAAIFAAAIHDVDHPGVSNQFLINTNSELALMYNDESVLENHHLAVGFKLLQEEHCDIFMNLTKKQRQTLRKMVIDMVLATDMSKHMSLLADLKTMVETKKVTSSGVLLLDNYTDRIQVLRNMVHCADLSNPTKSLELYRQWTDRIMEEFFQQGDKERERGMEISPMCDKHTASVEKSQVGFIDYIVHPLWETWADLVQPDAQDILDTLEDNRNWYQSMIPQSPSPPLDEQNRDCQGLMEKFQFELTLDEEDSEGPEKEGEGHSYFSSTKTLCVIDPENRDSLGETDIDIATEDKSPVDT
How it was run: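 HEK293 ACTOne cells with CNG channel (1000/well), endogenous PDE4; membrane potential dye, compounds up to 22.9 uM final. Fluorescence Ex 535/Em 590; RO 20-1724 (100 uM final) as reference.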

[9] = target: Cytochrome P450 2C9 (Homo sapiens) (UniProt P11712); experiment: qHTS Assay for Inhibitors and Substrates of Cytochrome P450 2C9 (AID 883; active = well fitted curve in the direction sought with a large enough effect; an effect the other way counts as inactive or inconclusive; note: % is set by controls: 0 for no effect and ±100 for the full control effect; nearly all actives have a fitted effect of over 60% in size)
Chain of Cytochrome P450 2C9 (Homo sapiens) (P11712 whole entry, looked up): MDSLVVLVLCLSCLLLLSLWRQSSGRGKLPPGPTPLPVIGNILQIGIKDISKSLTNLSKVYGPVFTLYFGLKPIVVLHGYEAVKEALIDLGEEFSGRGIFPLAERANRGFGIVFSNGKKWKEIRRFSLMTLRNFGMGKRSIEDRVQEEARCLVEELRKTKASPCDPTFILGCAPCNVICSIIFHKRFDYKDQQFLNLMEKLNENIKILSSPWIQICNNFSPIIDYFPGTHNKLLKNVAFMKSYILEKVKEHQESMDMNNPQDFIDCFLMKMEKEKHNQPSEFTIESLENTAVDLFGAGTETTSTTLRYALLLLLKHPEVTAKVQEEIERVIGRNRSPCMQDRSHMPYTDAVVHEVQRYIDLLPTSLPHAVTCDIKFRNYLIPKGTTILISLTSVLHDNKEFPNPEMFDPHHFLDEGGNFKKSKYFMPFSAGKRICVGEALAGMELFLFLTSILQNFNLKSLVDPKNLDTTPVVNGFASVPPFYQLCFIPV
How it was run: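 A luminogenic readout tracked human CYP2C9 (10nM) converting deoxyluciferin (100uM, at KM) in 25mM KPO4 during 60 min at 37C with regenerated NADPH. Values normalized to 57uM sulphaphenazole as complete inhibition.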

[10] = target: Cytochrome P450 2D6 (Homo sapiens) (UniProt P10635); experiment: qHTS Assay for Inhibitors and Substrates of Cytochrome P450 2D6 (AID 891; active = well fitted curve in the direction sought with a large enough effect; an effect the other way counts as inactive or inconclusive; note: nearly all actives have a fitted effect of over 60% in size; note: potency is the fitted concentration of half-maximal effect)
Chain of Cytochrome P450 2D6 (Homo sapiens) (P10635 whole entry, looked up): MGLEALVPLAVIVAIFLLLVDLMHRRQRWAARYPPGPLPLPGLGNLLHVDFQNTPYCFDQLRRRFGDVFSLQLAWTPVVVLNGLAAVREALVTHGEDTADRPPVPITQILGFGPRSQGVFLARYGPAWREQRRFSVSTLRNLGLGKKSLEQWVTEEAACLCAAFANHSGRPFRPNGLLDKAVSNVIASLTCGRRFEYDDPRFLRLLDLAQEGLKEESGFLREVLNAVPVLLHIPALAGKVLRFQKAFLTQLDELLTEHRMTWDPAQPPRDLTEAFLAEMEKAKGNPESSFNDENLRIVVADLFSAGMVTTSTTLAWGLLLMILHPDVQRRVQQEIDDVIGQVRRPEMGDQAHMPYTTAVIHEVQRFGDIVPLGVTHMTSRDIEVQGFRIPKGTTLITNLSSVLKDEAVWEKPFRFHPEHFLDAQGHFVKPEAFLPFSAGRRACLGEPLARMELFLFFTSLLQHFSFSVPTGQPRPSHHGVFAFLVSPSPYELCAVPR
How it was run: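 Human CYP2D6 (5 nM) with 30 uM Luciferin-ME EGE (at Km) in 100 mM KPO4, compound preincubated 10 min, then NADPH regeneration system for 60 min at room temperature. Luciferin read by luminescence; normalized to 1.43 uM quinidine.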

[11] = target: Cytochrome P450 2C19 (Homo sapiens) (UniProt P33261); experiment: qHTS Assay for Inhibitors and Substrates of Cytochrome P450 2C19 (AID 899; active = well fitted curve in the direction sought with a large enough effect; an effect the other way counts as inactive or inconclusive; note: nearly all actives have a fitted effect of over 60% in size; note: potency is the fitted concentration of half-maximal effect)
Chain of Cytochrome P450 2C19 (Homo sapiens) (P33261 whole entry, looked up): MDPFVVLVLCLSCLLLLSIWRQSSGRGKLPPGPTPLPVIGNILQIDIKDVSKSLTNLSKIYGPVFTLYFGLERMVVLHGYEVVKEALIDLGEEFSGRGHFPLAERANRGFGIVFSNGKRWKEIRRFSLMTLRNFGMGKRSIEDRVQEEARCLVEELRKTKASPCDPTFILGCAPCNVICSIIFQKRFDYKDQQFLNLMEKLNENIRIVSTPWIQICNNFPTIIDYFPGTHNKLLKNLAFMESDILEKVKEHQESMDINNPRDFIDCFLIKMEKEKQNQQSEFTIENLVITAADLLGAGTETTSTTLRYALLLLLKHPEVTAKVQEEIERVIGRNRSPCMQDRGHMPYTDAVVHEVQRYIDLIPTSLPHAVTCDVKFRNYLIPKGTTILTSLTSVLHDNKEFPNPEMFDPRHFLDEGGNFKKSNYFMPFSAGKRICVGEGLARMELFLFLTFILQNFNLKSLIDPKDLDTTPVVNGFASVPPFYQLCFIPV
How it was run: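 NADPH-dependent conversion of Luciferin-H EGE (10uM, at KM) by 5nM enzyme in 50mM KPO4, 60 min at 37C following 10 min compound preincubation. Stopped with luciferin detection buffer; luminescence read after 20 min.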

[12] = target: Cytochrome P450 3A4 (Homo sapiens) (UniProt P08684); experiment: qHTS Assay for Activators of Cytochrome P450 3A4 (AID 885; active = well fitted curve in the direction sought with a large enough effect; an effect the other way counts as inactive or inconclusive; note: nearly all actives have a fitted effect of over 65% in size)
Chain of Cytochrome P450 3A4 (Homo sapiens) (P08684 whole entry, looked up): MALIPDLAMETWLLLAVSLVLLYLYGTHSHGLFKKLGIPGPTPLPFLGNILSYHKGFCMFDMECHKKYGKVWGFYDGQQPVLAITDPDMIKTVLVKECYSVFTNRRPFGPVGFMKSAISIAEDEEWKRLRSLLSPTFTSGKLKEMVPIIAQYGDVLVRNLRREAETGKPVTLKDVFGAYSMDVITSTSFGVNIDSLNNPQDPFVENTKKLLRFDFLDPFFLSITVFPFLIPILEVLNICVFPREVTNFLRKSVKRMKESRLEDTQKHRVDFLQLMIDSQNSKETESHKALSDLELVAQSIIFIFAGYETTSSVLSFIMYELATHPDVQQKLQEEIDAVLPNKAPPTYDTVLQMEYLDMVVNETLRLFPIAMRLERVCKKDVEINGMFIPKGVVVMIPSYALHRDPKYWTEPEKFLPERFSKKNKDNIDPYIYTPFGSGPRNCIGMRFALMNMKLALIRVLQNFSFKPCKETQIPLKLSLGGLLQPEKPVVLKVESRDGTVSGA
How it was run: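 Human CYP3A4 (20 nM) with Luciferin-PPXE at 25 uM (its KM) in 200 mM KPO4; 10 min compound preincubation, then NADPH regeneration and 60 min reaction at RT. Luciferin read by luminescence; normalized to 57 uM ketoconazole full inhibition.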

[13] = target: Guanine nucleotide-binding protein G(i) subunit alpha-1 (Homo sapiens) (UniProt P63096); experiment: qHTS Assay for Inhibitors of RGS12 GoLoco Motif Activity (Green Fluorophore) (AID 879; active = well fitted curve in the direction sought with a large enough effect; an effect the other way counts as inactive or inconclusive;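 note: 0% = labeled peptide with Gαi1 and full inhibition = labeled peptide alone without protein; negative values mean loss of peptide binding seen as reduced polarization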)
Chain of Guanine nucleotide-binding protein G(i) subunit alpha-1 (Homo sapiens) (P63096 whole entry, looked up): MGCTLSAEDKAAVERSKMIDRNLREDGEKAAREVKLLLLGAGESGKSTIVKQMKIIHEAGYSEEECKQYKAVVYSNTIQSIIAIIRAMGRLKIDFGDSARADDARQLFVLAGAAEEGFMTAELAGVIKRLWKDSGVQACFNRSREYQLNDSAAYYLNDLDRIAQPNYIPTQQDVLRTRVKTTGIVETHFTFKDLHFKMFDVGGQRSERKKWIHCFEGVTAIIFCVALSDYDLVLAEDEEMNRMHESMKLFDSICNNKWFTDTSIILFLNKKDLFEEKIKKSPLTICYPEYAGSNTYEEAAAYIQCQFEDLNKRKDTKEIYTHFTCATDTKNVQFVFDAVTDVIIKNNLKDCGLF
How it was run: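 Fluorescence polarization assay: 50 nM Gαi1 with 10 nM FITC-labeled RGS12 GoLoco peptide in 10 mM Tris pH 7.5, 150 mM NaCl, 0.1 mM GDP, 0.05% NP40, 10 min at room temperature with compound.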

[14] = target: Muscarinic acetylcholine receptor M1 (Rattus norvegicus) (UniProt P08482); experiment: qHTS Assay for Antagonists of Acetylcholine Muscarinic M1 Receptor: Measurement of IP-One Response (AID 944; active = well fitted curve in the direction sought with a large enough effect; an effect the other way counts as inactive or inconclusive; note: nearly all actives have a fitted effect of over 75% in size)
How it was run: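 Steps: plate transfected CHO-M1 cells overnight; add test compound, 10 min; add carbachol (200 nM, EC80) in stimulation buffer with LiCl; incubate 30 min; add labelled IP1 tracer and anti-IP1 antibody in lysis buffer; read HTRF after 10 min.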

[15] = target: Pyruvate kinase (Leishmania mexicana) (UniProt Q27686); experiment: qHTS Validation Assay for Inhibitors of Leishmania Mexicana Pyruvate Kinase (AID 945; active = well fitted curve in the direction sought with a large enough effect; an effect the other way counts as inactive or inconclusive;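 note: 0% = DMSO only neutral control wells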)
Chain of Pyruvate kinase (Leishmania mexicana) (Q27686 2-499 E452W): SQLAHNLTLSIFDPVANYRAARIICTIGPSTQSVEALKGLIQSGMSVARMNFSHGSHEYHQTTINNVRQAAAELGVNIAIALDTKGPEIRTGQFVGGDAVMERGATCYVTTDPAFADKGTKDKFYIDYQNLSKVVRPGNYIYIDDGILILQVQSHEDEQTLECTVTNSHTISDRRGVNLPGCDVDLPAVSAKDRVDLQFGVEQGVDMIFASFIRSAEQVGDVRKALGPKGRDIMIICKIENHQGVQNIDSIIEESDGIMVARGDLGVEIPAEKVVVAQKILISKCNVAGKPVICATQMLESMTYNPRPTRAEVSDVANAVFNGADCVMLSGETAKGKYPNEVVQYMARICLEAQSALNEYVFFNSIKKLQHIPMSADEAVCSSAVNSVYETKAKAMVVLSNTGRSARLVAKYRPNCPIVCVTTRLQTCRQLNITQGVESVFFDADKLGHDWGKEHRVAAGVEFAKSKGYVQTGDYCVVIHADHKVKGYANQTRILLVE
How it was run: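 An endpoint luciferase assay: 0.2 nM LmPYK E451W turns over 0.5 mM PEP with 0.1 mM ADP for 1 h at room temperature, pH 7.2, before PKLight addition. Values are normalized to DMSO-only wells.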

[16] = target: Pyruvate kinase PKM (Homo sapiens) (UniProt P14618); experiment: qHTS Assay for Activators of Human Muscle Pyruvate Kinase (AID 954; active = well fitted curve in the direction sought with a large enough effect, not every such curve was filed as active;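 note: 0% = uninhibited enzyme and -100% = no enzyme or full thiadiazolimine inhibition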)
How it was run: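 Purified human PKM2 (0.1 nM) with 0.5 mM PEP (Km) and 0.1 mM ADP in 50 mM imidazole pH 7.2, KCl, MgCl2, 1 h at room temperature; ATP formed read by coupled luciferase luminescence. Normalized to no-enzyme/110 uM thiadiazolimine inhibition; 0.3 nM enzyme column for activation.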

[17] = target: Alpha-galactosidase A (Homo sapiens) (UniProt P06280); experiment: Counterscreen for Glucocerebrosidase Inhibitors: qHTS Assay for Human alpha-Galactosidase at pH 4.5 (AID 992; active = well fitted curve in the direction sought with a large enough effect; an effect the other way counts as inactive or inconclusive; note: 0% is about no effect)
How it was run: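 Human enzyme (2 nM) with 80 uM 4-methylumbelliferyl alpha-D-galactopyranoside in 50 mM citric acid, 0.005% Tween-20, pH 4.5, 20 min at room temperature. Compounds 0.7 nM–77 uM; fluorescence Ex 365/Em 440 after pH 10 stop; AC50 from Hill fits.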

[18] = target: alpha-glucosidase (Oryza sativa, rice) (UniProt Q653V4); experiment: Counterscreen for Glucocerebrosidase Inhibitors: qHTS Assay for Rice alpha-Glucosidase at pH 5.0 (AID 997; active = well fitted curve in the direction sought with a large enough effect; an effect the other way counts as inactive or inconclusive;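 note: 0% = full activity with enzyme and -100% = basal without enzyme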)
How it was run: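 Rice alpha-glucosidase (4 nM final) with 400 uM 4-methylumbelliferyl-alpha-D-glucopyranoside in citrate buffer pH 5.0, 20 min at room temperature, stopped at pH 10; fluorescence 365/440 nm, compounds 0.7 nM–77 uM, AC50 from Hill fits.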

SMILES | activity change, negative = inhibition [1] | Potency [2] | activity change, negative = inhibition [3] | activity, negative = inhibition [4] | Potency [5] [µM] | Potency [6] [µM] | Potency [7] | Potency [8] | Potency [9] | Potency [10] | Potency [11] | Potency [12] | outcome [13] | Potency [14] | outcome [15] | outcome [16] | outcome [17] | Potency [18]
O=C(O)CCCCCC[C@@H]1C(=O)NC(=O)N1CC[C@@H](O)C1CCCCC1 | -8.86% [at 38 µM] | inactive | -9.7% [at 38 µM] | 3.65% [at 38 µM] | > 46 | > 46 | inactive | inactive | inactive | inactive | inactive |  |  |  |  |  |  | 
C[N@+]1(CCC(=O)c2ccccc2)CC[C@H]2CC[C@H](C2)C1 | 2.46% | inactive | 3.4% | 1.34% | > 46 | > 9.22 | inactive | inactive |  |  | inactive |  |  |  |  |  |  | 
COc1ncc2nc(-c3cc(F)cc(F)c3)c(=O)n(C[C@H]3CCCO3)c2n1 | -0.553% | 3.16 µM (active) | -10.9% | -4.03% | > 9.22 | > 46 | inactive | inactive |  |  |  | inactive |  |  |  |  |  | 
C[N+]1(CCC(=O)c2ccco2)CC2CCC(CC2)C1 (stereo not drawn) | 6.86% | inactive | 7.5% | 1.18% | > 46 | > 9.22 | inactive | inactive |  | inactive |  |  |  |  |  |  |  | 
Cc1ccccc1/C=C\C1=NCCN1 | -3.38% [at 38 µM] | 6.31 µM (active) | -1.9% [at 38 µM] | 5.08% [at 38 µM] | > 46 | > 46 | inactive |  |  |  |  |  | inactive | inactive | inactive | inactive | inactive | inactive
COc1cc(OC)cc([C@H](CNc2ncnc3c2ncn3[C@@H]2O[C@@H](CO)[C@H](O)[C@@H]2O)c2ccccc2C)c1 | -6.78% [at 38 µM] | inactive | 19.3% [at 38 µM] | 3.32% [at 38 µM] | > 46 | > 46 | inactive | inactive |  |  | inactive |  |  |  |  |  |  | 
NC(N)=Nc1nc2ccc([N+](=O)[O-])cc2[nH]1 | 0.0978% | 3.16 µM (active) | 0.0962% | 9.75% | > 46 | > 9.22 | inactive | inactive |  |  |  |  |  |  |  |  |  | 
CCNc1ncc2nc(CCc3ccccc3)c(=O)n(C)c2n1 | -11.6% | 2.51 µM (active) | -7.02% | -0.83% | > 9.22 | > 46 | inactive |  |  | 1.58 µM (active) | 2.51 µM (active) | inactive |  |  |  |  |  | 
